Source: PubChem BioAssay (The Scripps Research Institute Molecular Screening Center)
Rows were chosen to be rich in hits. Some 3.4% of all compounds tested hit in one or more screens of this group.
FBW7 activator: activators of human E3 ligase FBW7 | Q969H0 | AlphaScreen FBW7–phospho-cyclin E peptide binding, activator screen | normalized activity (activation), % at 26.1 µM | 0.13% of 650,000 active; in the data active = normalized activity above about 1.9%;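 note: purified mutant Fbw7 with reduced substrate affinity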
TEAD-YAP block: TEAD-YAP interaction inhibition. HEK-TIYL cells, TEAD-Gal4/YAP UAS-luciferase luminescence. 1.4% of 640,000 active. inhibition, % at 9.12 µM; in the data active = inhibition above about 32%;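 note: 0% = median of test compound wells and 100% = reference inhibitor wells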
GPR151 ag: human GPR151 activation | 1% of 650,000 active | activation, % at 11.2 µM | Q8TDV0 | PathHunter beta-arrestin GPR151 cells, luminescence; in the data active = activation above about 4.9%;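 note: 0% = median of compound wells and 100% = cells with positive control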
Target sequence (Q8TDV0 whole entry, looked up): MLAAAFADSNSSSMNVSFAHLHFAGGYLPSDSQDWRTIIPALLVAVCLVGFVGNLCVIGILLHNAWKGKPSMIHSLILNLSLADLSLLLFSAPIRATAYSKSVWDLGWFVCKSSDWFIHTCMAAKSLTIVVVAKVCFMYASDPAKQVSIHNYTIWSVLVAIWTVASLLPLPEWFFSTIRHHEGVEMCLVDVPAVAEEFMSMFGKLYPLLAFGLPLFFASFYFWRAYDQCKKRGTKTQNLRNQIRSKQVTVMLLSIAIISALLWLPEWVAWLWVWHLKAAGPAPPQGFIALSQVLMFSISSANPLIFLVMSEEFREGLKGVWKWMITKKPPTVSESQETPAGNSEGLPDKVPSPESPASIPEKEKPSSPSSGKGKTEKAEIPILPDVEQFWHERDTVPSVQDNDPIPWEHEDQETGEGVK
MITF inh: human MITF inhibition, primary screen | O75030 | AlphaScreen MITF homodimerization, bead proximity signal | inhibition, % at 2.6 µM | 0.91% of 650,000 active; in the data active = inhibition above about 50%;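 note: 0% = vehicle wells with protein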
MITF confirm: human MITF inhibition, confirmation | 16% of 4,700 active | AlphaScreen MITF homodimerization, biotin/His-MITF beads | inhibition, % at 2.6 µM | shares compounds with MITF inh | AID 1259372;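 active = inhibition above a cutoff derived from the DMSO control wells, cut at about 28% in these data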;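 note: 0% = MITF dimer wells with DMSO only; inhibitors lower the bead chemiluminescence by keeping MITF from dimerizing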
AS interf DR: counter-screen: compounds optically interfering with AlphaScreen | AID 1259373 | 6% of 480 active | AlphaScreen optical interference counterscreen, cell-free | IC50, µM | shares compounds with MITF inh; call rule not given here
AlphaScreen intf2: optically interferes with AlphaScreen signal; shares compounds with MITF inh; LysRS AlphaScreen counterscreen, signal interference, triplicate; inhibition, % at 2.6 µM; 7.6% of 4,700 active; AID 1259376;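 active = inhibition above a cutoff derived from the DMSO control wells, cut at about 30% in these data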
Numbers without * were called inactive; nt = no result given.

SMILES	FBW7 activator	TEAD-YAP block	GPR151 ag	MITF inh	MITF confirm	AlphaScreen intf2	others
COc1ccc(CN2CCN(Cc3cccc4ccccc34)CC2)cc1	-0.1	10.2	-0.3	57.5*	20.9	19.0
COc1ccc(-n2nc3ccc(NC(=O)c4cc(Br)ccc4Cl)cc3n2)cc1	-0.1	-21.1	1.8	-13.6	nt	nt
COc1ccc(C(=O)N2CCN(Cc3cc(OC)c(OC)c(OC)c3)CC2)cc1	0.9	-8.9	-0.6	72.2*	5.4	-0.7
COc1ccccc1NC(=O)CN1CCN(Cc2nc3ccccc3n2C)CC1	-0.7	-8.5	-1.0	67.2*	9.5	13.9
Cc1ccc(NC(=O)CCN2C(=O)c3ccccc3S2(=O)=O)c([N+](=O)[O-])c1	-0.1	-2.3	1.9	11.1	nt	nt
COc1cc(CNCCO)cc(Br)c1OCc1ccccc1	1.3	0.0	-1.2	16.2	nt	nt
O=C1NC(=O)/C(=C\c2ccc(O)cc2O)S1	-0.1	-22.7	0.7	82.7*	81.2*	-5.6	AS interf DR=>6.48
Cc1cc(Nc2ccc(N3CCOCC3)cc2)nc(Nc2ccc(C(F)(F)F)cc2)n1	-0.1	2.1	1.4	11.0	nt	nt
CN(C)C(CNCC(=O)NC1CCCc2ccccc21)c1ccccc1 (stereo not drawn)	-0.1	5.8	-0.1	75.6*	22.0	55.8*
COc1cc(/C=C/C(=O)Nc2nnc(C(F)(F)F)s2)cc(OC)c1OC	0.0	10.4	-1.1	52.2*	4.6	13.2
NCCNCCNCCN	-0.2	3.2	0.1	90.9*	70.2*	100.4*
CCOc1ccc(NSc2ccccc2[N+](=O)[O-])cc1	0.0	4.7	-1.3	22.2	nt	nt
CCOc1ccccc1OCCN1CCCC1	0.9	6.8	-0.2	74.9*	-12.1	-8.5
CC(C)CNc1nccn2c(-c3ccccc3CO)cnc12	0.1	-3.1	-0.8	-19.9	nt	nt
CC1CN(C2CCN(Cc3ccccc3[N+](=O)[O-])CC2)CC(C)O1 (stereo not drawn)	-0.1	6.4	1.0	65.9*	-2.6	3.2
O=C(NCC(c1cccs1)S(=O)(=O)c1ccc(Cl)cc1)c1ccco1 (stereo not drawn)	1.6	-3.2	2.5	70.0*	58.7*	-15.5	AS interf DR=>6.55
CCCCc1ccc(NC(=S)NC(=O)c2ccco2)cc1	-0.1	-23.5	-0.9	-7.6	nt	nt
CC1=NN(c2ccccc2)C(=O)C1C(=O)c1ccccc1 (stereo not drawn)	-0.1	25.1	-1.3	5.9	nt	nt
COc1cccc(CN2CCN(Cc3cccc4ccccc34)CC2)c1OC	0.0	-2.0	-0.5	82.0*	17.6	21.5
O=c1c2ccccc2nc(/C=C/c2ccc(OCc3ccc(Cl)c(Cl)c3)cc2)n1-c1ccccc1F	0.1	8.6	-1.9	20.1	nt	nt
CCN1CCN(CCCNC(=O)CCCNC(=O)Cn2cnc3sc4c(c3c2=O)CCCC4)CC1	0.4	5.7	-0.6	17.4	nt	nt
CCN(CC)CCNc1ncnc2c1cnn2-c1ccc(Cl)cc1	0.0	-21.9	1.1	-2.0	nt	nt
Cc1ccc(-n2ncc(C#N)c2/N=C/N2CCN(C)CC2)cc1	0.0	-5.2	2.0	55.7*	2.1	12.5
CCN(CC)C(=O)c1sc(NC(=O)c2cc(-c3ccc(Br)cc3)nc3ccccc23)c(C#N)c1C	-0.1	-11.8	-1.3	3.9	nt	nt
CN(CCc1ccccn1)Cc1ccc(F)cc1	-0.1	-3.8	-1.0	77.9*	32.9*	16.7	AS interf DR=>6.59
SMILES	FBW7 activator	TEAD-YAP block	GPR151 ag	MITF inh	MITF confirm	AlphaScreen intf2	others
COc1ccc(C(C)C)cc1S(=O)(=O)NC(C)c1ccccc1 (stereo not drawn)	0.0	1.8	3.9	-13.7	nt	nt
COc1cccc(CNCC(=O)Nc2ccc(N3CCCCCC3)cc2)c1	-0.3	2.2	-0.9	53.3*	10.4	24.0
O=C(O)c1ccc(F)c(S(=O)(=O)Nc2cccc(C(F)(F)F)c2)c1	0.1	3.5	-1.6	10.3	nt	nt
COc1ccc(/C=C2\C(=O)N(c3cccc(Cl)c3)N=C2C)cc1[N+](=O)[O-]	-0.1	-4.9	0.9	-2.5	nt	nt
Cc1ccc(NCc2ccncc2)c(Br)c1	-0.2	-1.9	0.2	68.7*	-7.4	-5.4
CCOC(=O)c1c(NC(=O)COc2cccc(C)c2)sc2c1CCCC2	0.0	4.6	0.5	-11.4	nt	nt
CCCCC[C@H](O)/C=C/[C@H]1[C@H](O)CC(=O)[C@@H]1C/C=C\CCCC(=O)NCCCCCNC(=O)CCCCC1SC[C@@H]2NC(=O)N[C@H]12 (stereo partly drawn)	nt	nt	-0.1	123.6*	124.1*	100.6*
N#C/C(=C\c1ccccc1)C(=O)OCC(=O)NC1CCCC1	-0.1	-0.7	0.1	3.9	nt	nt
COc1cc(CNc2cccc(C)c2)cc(OC)c1OC	0.0	15.4	2.2	55.3*	-1.8	1.9
CCN(CCN(C)C)Cc1cccc(OCc2ccccc2)c1	0.0	5.6	-0.4	60.7*	-10.4	-3.7
Cc1ccc(NC(=O)C2(N3C(=O)CC3c3ccco3)CCCCC2)cc1 (stereo not drawn)	0.0	-4.8	0.7	67.8*	1.4	17.3
O=[N+]([O-])c1ccccc1/C=C/CN1CCSCC1	-0.1	-5.5	0.6	40.3	nt	nt
Fc1ccccc1CN1CCN(Cc2c[nH]c3ccccc23)CC1	0.2	14.6	2.2	65.4*	-2.2	-0.5
CN(C)C(CNC(=O)c1ccco1)c1ccsc1 (stereo not drawn)	0.0	-0.6	0.6	-9.7	nt	nt
CCCCNCCOc1cc(C)ccc1C	0.0	4.8	-0.7	14.0	nt	nt
O=C(NCc1ccco1)C1CC(c2ccccc2F)=NO1 (stereo not drawn)	0.1	5.0	1.0	1.5	nt	nt
Cc1cc(C)cc(N2C(=O)/C(=C/c3cccc([N+](=O)[O-])c3)N=C2c2cccc(Cl)c2)c1	0.0	-9.7	-0.2	-3.2	nt	nt
O=C(NCCOc1ccccc1)c1ccc(-c2ccc(N3CCOCC3)nc2)s1	0.3	-31.6	-12.4	79.5*	3.3	2.4
O=C(COC(=O)c1cccc(Cl)c1)NCC(F)(F)F	0.1	-2.0	-1.1	1.8	nt	nt
FC(F)Oc1ccc(/C=N/N2CCOCC2)c(OC(F)F)c1	0.5	-4.8	0.3	6.7	nt	nt
COc1ccc(CN2CCN(C(=O)c3ccc(F)cc3)CC2)cc1Br	-0.2	-1.1	0.7	51.4*	-1.6	10.3
NNc1ccc2nc3sc4c(c3c(=O)n2n1)CCCC4	-0.1	-5.2	-2.0	9.7	nt	nt
O=C(NCCc1ccncc1)c1csc(-n2cccc2)n1	-0.3	-1.4	0.2	52.0*	4.5	8.1
COc1cc(CN2CCN(Cc3cccc(Cl)c3)CC2)cc(OC)c1OC	-0.2	1.7	-0.6	68.7*	7.0	12.8
Cc1nn(C(C)C)c(C)c1CN1CCN(Cc2cccs2)C(CCO)C1 (stereo not drawn)	0.1	2.5	0.6	-26.3	nt	nt
SMILES	FBW7 activator	TEAD-YAP block	GPR151 ag	MITF inh	MITF confirm	AlphaScreen intf2	others
COc1ccc(-n2nc3c(c2NC(=O)c2cc(Br)ccc2Cl)CS(=O)(=O)C3)cc1	-0.1	1.9	-0.5	-3.0	nt	nt
COc1ccc(CN2CCN(Cc3ccccc3F)CC2)cc1OC	0.7	-5.7	-2.1	79.2*	8.3	5.7
COC(=O)Cc1c(C)c2ccc(OCC(=O)OC(C)(C)C)c(C)c2oc1=O	0.2	9.6	-1.1	-14.2	nt	nt
CC1(C)Cc2c(sc3nc(NNC(=O)c4ccccc4)[nH]c(=O)c23)CO1	0.0	7.0	0.0	73.3*	13.3	9.4
CCCC1CCC(C2CCC(=O)CC2)CC1 (stereo not drawn)	0.1	-5.2	2.7	53.5*	13.9	12.5
C/C(=N/NC(=O)COc1cccc(C)c1)c1cc(O)ccc1O	-0.1	-5.2	0.2	0.3	nt	nt
